# M18AAP inhibitor – PfM18AAP inhibitors, malaria aminopeptidase, primary screen, biochemical, QFRET, recombinant enzyme; inhibition, % at 7.35 µM; 290,000 compounds, 1.2% hits; M18 aspartyl aminopeptidase (Plasmodium falciparum 3D7); AID 1822, 2009; H-Glu-NHMec fluorogenic cleavage;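 active = inhibition above the campaign mean inhibition over all tested compounds plus 3 SD, cut at about 28% in these data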;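 note: 0% = plate median of test compound wells and 100% = 2 mM ZnCl2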
# ALR inh – inhibitors of human ALR sulfhydryl oxidase, primary screen, biochemical, H2O2 detection, HRP-luminol luminescence, single point | 290,000 compounds, 3.8% hits | inhibition, % (test concentration not listed) | FAD-linked sulfhydryl oxidase ALR (Homo sapiens), P55789 | purified ALR, DTT oxidation;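 active = mean replicate inhibition above about 79%, with every replicate also reaching it, limit read from the data; inconclusive = only one of the two criteria met; inactive = mean below limit and not every replicate reaching it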
# IDE cell inh – human IDE inhibitors in live cells, primary screen, fluorescence polarization, HEK cells, FAbetaB substrate. Insulin-degrading enzyme (Homo sapiens), P14735. FAbetaB cleavage. inhibition, % at 5.59 µM. 320,000 compounds, 0.41% hits. AID 434962, 2010;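 active = percent inhibition above the average of all tested compounds plus 3 SD, set per screening campaign, cut at about 16% in these data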;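 note: IDE supplied by intact live HEK cells; FP after avidin binding of uncleaved biotin substrate so inhibition keeps polarization high; 0% = DMSO wells and 100% = 60 µM reference IDE inhibitor Ii1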
# IDE act – human IDE activators in live cells, primary screen, fluorescence polarization, HEK cells, FAbeta-B substrate; FAbeta-B cleavage; 0% vehicle, 100% cell-free pure enzyme wells; activation, % at 5.96 µM; 340,000 compounds, 0.073% hits;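 active = activation above the mean of all tested compounds plus 3 SD, set per screening campaign, cut at about 17% in these data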
# PolyA inhibitor – polyadenylation inhibitors in yeast reporter cells, primary screen, luminescence, S. cerevisiae. S. cerevisiae SKY197-pL101 polyadenylation reporter, beta-gal luminescence; efflux-impaired pdr1/pdr3 knockout yeast; score 100 = 6 SD above DMSO. activity score, % at 12 µM. 300,000 compounds, 0.02% hits. AID 1875, 2009;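 active = lowest replicate activity score at least 50, where 100 means six control SD above control mean; inconclusive = lowest score under 50 but half or more replicates reach 50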;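 note: yeast exposed to compound for 9 h at 30 °C; higher score means more reporter readthrough which indicates perturbed polyadenylation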
# CaV13 FRET inh – Disruptors of the CACNA1D IQ motif to Ca2+-dependent inactivation inhibitor domain association, primary screening, Förster resonance energy transfer in intact living …. inhibition, % at 12.3 µM. HEK cells, CFP/YFP FRET ICDI-IQ, plate reader, 10 min; percent FRET-ratio fall versus neutral wells. AID 743397. 340,000 compounds, 0.098% hits;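 active = mean replicate inhibition of at least 30% and at least 1% of replicates passing that level; inconclusive = only one of the two criteria is met; inactive = neither criterion is met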;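 note: 0% = median of the neutral control wells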
# Active calls of the source: *; ? = inconclusive; · = not tested or not shown. This is a sample that favours compounds with a hit; in the whole collection about 4.1% have one here.
SMILES,M18AAP inhibitor,ALR inh,IDE cell inh,IDE act,PolyA inhibitor,CaV13 FRET inh
COc1cc(/C=C(\C#N)C(=O)NCC2CCCO2)ccc1O (centres undefined),0,99*,9,3,-4,-4
O=c1[nH]c2sc3c(c2c(=O)n1Cc1ccccc1)CCC3,1,56,0,3,-6,·
CC1(Cc2ccc3c(c2)OCO3)C(=O)Nc2c(Cl)ccc(Cl)c21 (centres undefined),·,·,·,·,·,-4
CCOc1ccc(-c2ccc(SCC(=O)NC3CCCCC3)nn2)cc1,-2,-3,-3,5,6,·
COc1ccc(-c2oc3ccccc3c(=O)c2OC(C)=O)cc1,0,·,10,-5,-18,-6
N#Cc1nc(-c2ccccc2F)oc1NCCN1CCOCC1,-5,96*,-1,-2,15,-5
Cn1cccc1/C=N/n1c(-c2ccccc2)n[nH]c1=S,6,47,2,0,-1,·
O=C(NCCN1CCOCC1)c1ccc(CSc2nc3ccncc3n2Cc2ccc(F)cc2)cc1,2,99*,-3,-3,-8,5
O=C(NNc1c(Cl)cc(Cl)cc1Cl)c1cccc([N+](=O)[O-])c1,9,93*,-3,-6,-29,-10
O=C1N(CN2CCN(Cc3ccccc3)CC2)c2ccccc2C12OCCCO2,-13,-3,0,-3,23,-4
CC1C(=O)Nc2ccc(S(=O)(=O)NCCc3ccc(Cl)cc3)cc2NC1=O (centres undefined),1,-3,2,-3,-5,17
COc1cc(C(=O)CCN2CCC(c3ccccc3)C2)cc(OC)c1OC (centres undefined),-12,98*,3,1,-5,-4
Cc1cc2n(n1)C(c1ccc3c(c1)OCO3)Nc1c(C)cccc1-2 (centres undefined),-9,98*,-1,4,-23,-6
CC(=O)OC[C@H]1O[C@H](C/C=N/OC[C@@H](O)[C@H]2O[C@@H]3OC(C)(C)O[C@@H]3[C@H]2O)C=C[C@@H]1OC(C)=O,7,1,2,·,-14,·
CCC(CC)C(=O)N(C)c1c(C)nc2c(OCc3cccc(OC)c3)cccn12,·,·,·,·,·,-5
CCOC(=O)C1(CCCc2ccccc2)CCN(C(=O)c2cnn(CC)c2)CC1,-8,1,4,1,-17,-5
C#CCOCCOCCOCCNc1nc(N2CCN(C(=O)[C@H](CCCCN)n3cc([C@@H](N)CC(N)=O)nn3)CC2)nc(N2CCN(C(=O)[C@H](CCCCN)n3cc([C@@H](N)CC(N)=O)nn3)CC2)n1,·,9,-2,7,·,-6
Cc1cc(C)nc(NS(=O)(=O)c2ccc(NC(=O)NC3CCCCC3)cc2)n1,4,98*,3,7,0,-6
COc1cccc(NC(=O)CCN2C(=O)c3ccccc3Sc3ncccc32)c1,-2,1,5,3,-7,-7
COC(=O)C(NNc1ccc(F)cc1)(NC(=O)c1ccccc1)C(F)(F)F (centres undefined),-3,0,2,3,·,-2
C=CCn1c(N)cc(=O)nc1SCC(=O)Nc1ccc(C)cc1,-12,99*,-1,-2,-6,8
S=C(c1ccc(Br)cc1)N1CCCC1,-10,-4,1,0,12,-21
CCC(C(=O)NCCCN1CCCC1=O)n1c2ccccc2c2nc(=O)cc(C)n21 (centres undefined),-6,-3,0,2,-9,-2
Cc1sc2nc(CSCC(=O)Nc3ccc(OC(F)F)cc3)[nH]c(=O)c2c1C,0,97*,8,4,-5,3
CCn1c(Cc2ccccc2)nnc1SCC(=O)Nc1ccc(N)cc1,-2,87*,0,2,10,-7
O=C(/C=C/c1ccccc1)C1=C(O)C(=O)N(CCO)C1c1ccc2c(c1)OCO2 (centres undefined),12,8,0,2,1,34*
O=S(=O)(c1ccc(Cl)s1)N1CCC(Cc2ccccc2)CC1,4,97*,1,-4,-21,-8

# Screening results as filed in PubChem.
